Shown are actives, neighbours in structure and some others; about 13% of the full set was active somewhere.
USP10 block – inhibitors of human USP10 deubiquitinase; Ubiquitin carboxyl-terminal hydrolase 10 (Homo sapiens), Q14694; purified USP10, Ub-rhodamine fluorescence, 60 min; inhibition, % at 20 µM; actives 1.1% (n = 47,000); AID 1645856, 2021
USP17 block – inhibitors of human USP17 deubiquitinase. purified USP17, Ub-rhodamine cleavage fluorescence, 3 h. inhibition, % at 50 µM. actives 6.5% (n = 47,000)
USP30 block – inhibitors of human USP30 deubiquitinase; purified USP30, Ub-rhodamine cleavage fluorescence; Ubiquitin carboxyl-terminal hydrolase 30 (Homo sapiens), Q70CQ3; actives 5.3% (n = 47,000); AID 1645860, 2021; inhibition, % at 25 µM
Target sequence (Q70CQ3 whole entry, looked up): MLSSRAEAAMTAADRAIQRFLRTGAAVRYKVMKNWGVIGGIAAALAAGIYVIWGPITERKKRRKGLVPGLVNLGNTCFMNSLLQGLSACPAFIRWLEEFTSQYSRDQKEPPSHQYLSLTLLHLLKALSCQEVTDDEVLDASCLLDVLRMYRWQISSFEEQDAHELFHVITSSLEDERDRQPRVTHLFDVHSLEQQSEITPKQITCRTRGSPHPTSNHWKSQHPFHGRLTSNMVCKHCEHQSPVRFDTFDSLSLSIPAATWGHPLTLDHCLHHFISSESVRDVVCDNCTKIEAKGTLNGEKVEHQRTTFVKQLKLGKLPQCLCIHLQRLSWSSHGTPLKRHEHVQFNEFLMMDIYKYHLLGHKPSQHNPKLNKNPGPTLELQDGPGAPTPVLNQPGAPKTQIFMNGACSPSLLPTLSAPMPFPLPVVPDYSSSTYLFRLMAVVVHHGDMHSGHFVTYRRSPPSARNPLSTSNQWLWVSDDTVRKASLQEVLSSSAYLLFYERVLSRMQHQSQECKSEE
USP28 inh – inhibitors of human USP28 deubiquitinase; Ubiquitin carboxyl-terminal hydrolase 28 (Homo sapiens), Q96RU2; purified USP28, Ub-rhodamine cleavage fluorescence, 30 min; inhibition, % at 25 µM; actives 3% (n = 47,000); AID 1645857, 2021
USP8 block – inhibitors of human USP8 deubiquitinase | purified USP8, Ub-rhodamine cleavage fluorescence, 30 min | inhibition, % at 20 µM | actives 4.2% (n = 47,000) | AID 1645853, 2021
The depositor's hits bear a star. Rule as the data show it: active = inhibition above about 30%; inactive = the rest.

For CCC(=O)N1CCN(c2nc3c(s2)CC(C(=O)Nc2cccc(F)c2)CC3)CC1 (stereo unspecified) the results were USP10 block 0, USP17 block -4, USP30 block 0, USP28 inh 6 and USP8 block -22.
O=S(=O)(Nc1ccc(O)cc1)c1ccc2oc3ccc(S(=O)(=O)Nc4ccc(O)cc4)cc3c2c1 was read as USP10 block 22, USP17 block 54*, USP30 block 34*, USP28 inh 23 and USP8 block 2.
Screening CC(C)NC(=O)c1cccc(-c2noc(-c3ccc4cc[nH]c4c3)n2)c1 returned USP10 block -1, USP17 block -14, USP30 block -41, USP28 inh -14 and USP8 block -30.
For O=C(CN1CCOCC1)Nc1nc(-c2ccc3c(c2)CCN3C(=O)c2ccc(F)cc2)cs1 the results were USP10 block -5, USP17 block 14, USP30 block -30, USP28 inh -2 and USP8 block 14.
Cc1ccc(C(=O)Nc2ncn(CC(=O)Nc3ccccc3F)n2)cc1 was read as USP10 block 1, USP17 block 0, USP30 block 9, USP28 inh 10 and USP8 block -21.
`COc1ccc(CCNC(=O)c2ccc(CSc3nc4ccncc4[nH]3)cc2)cc1OC` gave USP10 block 1, USP17 block -17, USP30 block -9, USP28 inh 34* and USP8 block 1.
`O=C1Nc2ccc(S(=O)(=O)NCCCO)c3cccc1c23` gave USP10 block -9, USP17 block 0, USP30 block 8, USP28 inh 14 and USP8 block 1.
`CCOC(=O)N1CCN(S(=O)(=O)c2ccc(C(=O)Nc3ccc(OC)c4ccccc34)cc2)CC1` gave USP10 block 5, USP17 block 29, USP30 block 28, USP28 inh 3 and USP8 block 56*.
Screening COc1cccc(N2CCN(C(=O)C3CCN(c4nc(NC(C)=O)ns4)CC3)CC2)c1 returned USP10 block -4, USP17 block 69*, USP30 block -3, USP28 inh -4 and USP8 block -47.
Screening COc1cccc2cc(-c3nnc(SCC(=O)c4ccc(F)cc4)n3C)oc12 returned USP10 block 18, USP30 block 9, USP28 inh 1 and USP8 block 39*.
CCN1C[C@@H]2C[C@]2(c2ccccc2OC)C(=O)c2ncccc21 was read as USP10 block -4, USP17 block 65*, USP30 block -54, USP28 inh 1 and USP8 block 94*.
Cc1nc(-c2ccc(S(=O)(=O)N3c4ccccc4CC3C)cc2)co1 (stereo unspecified) was read as USP10 block -5, USP17 block -16, USP30 block -36, USP28 inh -11 and USP8 block -37.
Screening CCOc1cccc(CN2Cc3ccccc3OCC2=O)c1 returned USP10 block 0, USP17 block -3 and USP8 block 3.
`O=C(Nc1ccc(-n2cccc2)cc1)c1ccc(F)cc1` gave USP10 block 6, USP17 block 12, USP30 block 28, USP28 inh 4 and USP8 block 20.
CC(Nc1ccc(Oc2ccccc2)cc1)C(=O)Nc1ccc2c(c1)OCO2 (stereo unspecified) was read as USP10 block 9, USP17 block 22, USP30 block 30*, USP28 inh 10 and USP8 block 27.
Screening COc1cc(C(=O)Nc2ccccc2Cc2ccccc2)cc(OC)c1OC returned USP10 block 2, USP17 block 32*, USP30 block 36*, USP28 inh 4 and USP8 block 14.
Screening O=C(c1cc2ccccc2oc1=O)N(c1ccccn1)C1CCCCC1 returned USP10 block 0, USP17 block -8, USP30 block -5, USP28 inh -10 and USP8 block 1.
`Cc1sc(NC(=O)C2(c3ccc(Cl)cc3)CCC2)nc1-c1ccc2c(c1)CCN2C(=O)C1CCCCC1` gave USP10 block 2, USP17 block 15, USP30 block 31*, USP28 inh 16 and USP8 block 6.
COc1ccc(NC(=O)c2ccnc(Nc3cccc(C)c3)c2)cc1 was read as USP10 block -1, USP17 block 0, USP30 block 0, USP28 inh 3 and USP8 block -152.
COc1cccc2cc(C(=O)NC3CCSC3=O)oc12 (stereo unspecified) was read as USP10 block -1, USP17 block 4, USP30 block 25, USP28 inh 9 and USP8 block 7.
Screening Cc1sc(NC(=O)Cn2nnc3ccccc3c2=O)nc1-c1ccc2c(c1)CCN2C(=O)C(C)C returned USP10 block 13, USP17 block 56* and USP8 block 14.
For COc1ccc(CNC(=O)Cc2cccc3ccccc23)cc1OC the results were USP10 block -1, USP17 block 24, USP30 block 30*, USP28 inh 8 and USP8 block 0.
`O=C(COC(=O)c1ccc2[nH]c3c(c2c1)CCCC3)Nc1ccc2c(c1)OCO2` gave USP10 block 13, USP17 block 66*, USP30 block 42*, USP28 inh 19 and USP8 block 41*.
CCOc1ccccc1-c1cc(NC(=O)c2cc3ccc4cccnc4c3[nH]2)on1 was read as USP10 block 53*, USP17 block 68*, USP30 block 88*, USP28 inh 12 and USP8 block 69*.
CC(C(=O)NCc1ccc2c(c1)OCO2)N1CCN(c2ccc(O)cc2)CC1 (stereo unspecified) was read as USP10 block 8, USP17 block 73*, USP30 block 23, USP28 inh 30 and USP8 block 60*.
Screening COc1cccc(C(=O)N2CCCC(c3nnc4ccccn34)C2)c1 (stereo unspecified) returned USP10 block 1, USP17 block 15, USP30 block 18, USP28 inh 13 and USP8 block 15.
CCOc1ccc2c(c1)c(=O)c(C(=O)c1ccc(C)cc1)cn2CC(=O)Nc1ccc(C)cc1 was read as USP10 block 62*, USP17 block 8, USP30 block 10, USP28 inh 12 and USP8 block 95*.
`COc1cc(O)c2c(=O)c(-c3ccc(O)cc3)coc2c1` gave USP10 block 0, USP17 block 73*, USP30 block 14, USP28 inh 30* and USP8 block 35*.
O=C(NCc1cccnc1)C1CCCN(c2ccc(-c3ccccc3)nn2)C1 (stereo unspecified) was read as USP10 block 0, USP17 block 7, USP30 block 19, USP28 inh 12 and USP8 block 15.
For O=C(C1CCC1)N1CCCC2(COCCN(c3cccnc3)C2)C1 (stereo unspecified) the results were USP10 block 0, USP17 block 11, USP30 block 3, USP28 inh 1 and USP8 block 0.
